Values without a mark were called inactive. How the calls were made is not given here.
These compounds were tested against Pantothenate synthetase (Mycobacterium tuberculosis (strain ATCC 25618 / H37Rv)) (UniProt P9WIL5) (assay: Coupled enzyme confirmation of inhibitors against recombinant Mtb PanC (AID 375;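 further: 0% = full reaction with vehicle and 100% = no enzyme background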)). Settings: coupled enzyme assay; at 10 µM, stronger effect = higher value.
Chain of Pantothenate synthetase (Mycobacterium tuberculosis (strain ATCC 25618 / H37Rv)) (P9WIL5 whole entry, looked up): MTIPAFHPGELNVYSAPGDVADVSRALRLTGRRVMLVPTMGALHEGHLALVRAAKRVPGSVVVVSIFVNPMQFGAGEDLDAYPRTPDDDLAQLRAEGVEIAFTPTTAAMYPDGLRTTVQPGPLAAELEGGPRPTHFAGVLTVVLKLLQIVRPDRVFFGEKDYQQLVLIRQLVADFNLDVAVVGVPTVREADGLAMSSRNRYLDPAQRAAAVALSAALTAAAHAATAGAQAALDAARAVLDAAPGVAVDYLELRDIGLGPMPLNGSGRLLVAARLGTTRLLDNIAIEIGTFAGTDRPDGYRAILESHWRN
In the case of `CC(=O)Nc1c(Cl)n(C(C)=O)c2ccccc12`, the inhibition is reported as 7%.
With `CN(C)C(=O)Oc1ccc[n+](C)c1` the inhibition was 4%.
Work on `CC(c1ccco1)N(Cc1ccco1)C(=O)Nc1ccccc1` (stereo not given) yielded an inhibition of 0%.
`CCn1c(Cc2ccccc2)nnc1SCC(=O)Nc1nc2ccccc2s1` showed an inhibition of 2%.
With `Cc1nc2ccc(NC(=O)NCc3ccco3)cc2s1` the inhibition was 0%.
For `COc1ccc(N2CCN(C(c3cccc(OC)c3OC)c3nnnn3C3CCCC3)CC2)cc1` (stereo not given), the inhibition was 0%.
For `CC(=O)c1cc(-c2ccccc2)n(CC(=O)N2CCC(N3CCCCC3)CC2)c1C`, the inhibition was 0%.
Work on `COc1ccc(OC)c(S(=O)(=O)Nc2ccccc2C(=O)O)c1` yielded an inhibition of 6%.
In the case of `Cc1cc(C)c(C#N)c(SCc2[nH]nc3c2C(c2ccccc2)C(C#N)=C(N)O3)n1` (stereo not given), the inhibition is reported as 0%.
Compound `COC(=O)c1cc(Br)c(=O)n(-c2ccc(OC)cc2)c1` has an inhibition of 0%.
`COc1ccc(CNC(=O)c2cc3c(=O)n4ccccc4nc3n(Cc3ccco3)c2=N)cc1` gave an inhibition of 0%.
Compound `O=C(/C=C/c1ccccc1)c1ccccc1` has an inhibition of 0%.
For `COCC(=O)N(Cc1cc2cc(OC)ccc2[nH]c1=O)c1ccccc1`, the inhibition was 0%.
Compound `CCn1cc(C(=O)OCC(=O)OC2CC(C)CCC2C(C)C)c(=O)c2ccc(C)nc21` (stereo not given) has an inhibition of 5%.
With `CSc1cccc(NC(=O)C2CCN(S(C)(=O)=O)CC2)c1` the inhibition was 0%.
With `O=S(=O)(NCCCCCNS(=O)(=O)c1ccccc1)c1ccccc1` the inhibition was 6%.
For `O=S(=O)(c1ccc(OCC(O)CN2CCc3ccccc3C2)cc1)N1CCOCC1` (stereo not given), the inhibition was 9%.
Work on `Cc1ccc(N2CCN(S(=O)(=O)N(C)C)CC2)c(C)c1` yielded an inhibition of 0%.
Work on `CCC1(c2ccccc2)C(=O)NCNC1=O` yielded an inhibition of 7%.
`O=S1(=O)N=C(Nc2nc3c(s2)CCCC3)c2ccccc21` gave an inhibition of 4%.
`CNCCCC1c2ccccc2C=Cc2ccccc21` was tested, and the inhibition was 0%.
With `COCCNC(=O)CN1C(=O)CSc2ncccc21` the inhibition was 0%.
For `COc1ccccc1Nc1nc(N)nc(CSc2nccc(C)n2)n1`, the inhibition was 0%.
`CCOC(=O)c1c(C)n(C)c2ccc(O)c(S(=O)(=O)c3ccccc3)c12` gave an inhibition of 9%.
`COc1ccccc1CNS(=O)(=O)c1ccc(NC(C)=O)cc1` showed an inhibition of 0%.
For `COC(=O)CCC(=O)CN`, the inhibition was 0%.
`COCCNC(=O)CN1CCN(Cc2cccc(Cl)c2)C1=O` showed an inhibition of 0%.
For `CCCc1cc(=O)[nH]c(SCc2ccccc2)n1`, the inhibition was 0%.
Work on `CCn1c(SCC(=O)Nc2nc(C)cs2)nnc1-c1ccco1` yielded an inhibition of 0%.
Work on `CCOC(=O)C1(C(=O)OCC)C(c2ccccc2)CC(O)N1C(C)=O` (stereo not given) yielded an inhibition of 0%.
In the case of `CCOC(=O)c1cnc(-n2cc(C)cn2)nc1Nc1ccccc1OC`, the inhibition is reported as 0%.
In the case of `COc1ccccc1-c1nc2n(n1)C(c1cccs1)C(C(=O)Nc1cccnc1)=C(C)N2` (stereo not given), the inhibition is reported as 0%.
With `Cc1[nH]nc2c1C1(C(=O)N(Cc3ccc(Cl)cc3)c3ccccc31)C(C#N)=C(N)O2` (stereo not given) the inhibition was 0%.
For `CC(C)(O)C1=NOC(c2ccccc2)C1` (stereo not given), the inhibition was 0%.
`CCCCCC1CC(CC(C)C(=O)Nc2nncs2)C(=O)O1` (stereo not given) showed an inhibition of 9%.
`CCOC(=O)c1c(C)[nH]c(C(=O)Cn2c(=O)oc3ccccc32)c1C` gave an inhibition of 4%.
`CCOc1ccc(C2C(C(=O)OC)=CN(CCOC)C=C2C(=O)OC)cc1` gave an inhibition of 4%.
In the case of `O=S(=O)(c1ccc2ccccc2c1)N1CCCCC1`, the inhibition is reported as 0%.
For `CC(=O)Nc1c2c(nn1-c1ccc(C)cc1C)CSC2`, the inhibition was 0%.
In the case of `O=C(NCc1ccco1)c1noc2c1CCCCC2`, the inhibition is reported as 12%.
